# Measured values reported in the supplement of paper PMC11482750.
# ± gives the standard deviation of the averaged measurements.
# Compound: C=CCN=C=S [allyl isothiocyanate]
# Test: control-subtracted net OSN firing rate; higher = stronger neuronal activation
# Details: odorant dilution (vol/vol): 1/100
# Summary of the method: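 Olfactory sensory neurons in palp or antennal sensilla of fed female flies aged 1–5 days were recorded by single sensillum recording. The flies were Scaptomyza species or D. melanogaster wild-type, mutant or at1 empty-neuron lines expressing Or42a homologs. Odorants diluted 1:100 vol/vol in mineral oil or dimethyl sulfoxide (20 μl on filter paper) were delivered as 1 s pulses into 16 ml/min filtered air, and spikes counted over 0.5 s starting 0.2 s after onset were background-subtracted, doubled and solvent-corrected. Values are replicate means.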
row,Target,control-subtracted net OSN firing rate
1,Canton-S (D. melanogaster) ab3b,-4.33 ± 7.5 spikes/s
2,Canton-S (D. melanogaster) ab5b,-3.14 ± 11 spikes/s
3,Canton-S (D. melanogaster) ab2b,-6 ± 4 spikes/s
4,Canton-S (D. melanogaster) at1,-0.286 ± 14 spikes/s
5,Canton-S (D. melanogaster) ab2a,-1.33 ± 2.4 spikes/s
6,Canton-S (D. melanogaster) ab1a,-3.67 ± 15 spikes/s
7,Canton-S (D. melanogaster) ab3a,30 ± 16 spikes/s
8,Canton-S (D. melanogaster) ab4a,83.1 ± 18 spikes/s
9,Canton-S (D. melanogaster) ab9a,41 ± 45 spikes/s
10,Canton-S (D. melanogaster) ai2a,4 ± 7.8 spikes/s
11,Canton-S (D. melanogaster) ab5a,-2 ± 7.1 spikes/s
12,Canton-S (D. melanogaster) ab6a,2.67 ± 5.9 spikes/s
13,TrpA1- (D. melanogaster) pb1a,152 ± 22 spikes/s
14,Canton-S (D. melanogaster) at4a,-3 ± 7.5 spikes/s
15,Canton-S (D. melanogaster) ab7b,-5.14 ± 9.4 spikes/s
16,Canton-S (D. melanogaster) ab1d,-4.33 ± 9.1 spikes/s
17,Canton-S (D. melanogaster) ab10a,8.8 ± 6.8 spikes/s

row,Target,control-subtracted net OSN firing rate
1,Canton-S (D. melanogaster) ab7a,-8.86 ± 13 spikes/s
2,Or42a- (D. melanogaster) pb1a,-2.5 ± 4 spikes/s
3,Canton-S (D. melanogaster) ab8b,45.4 ± 36 spikes/s
4,Canton-S (D. melanogaster) at4b,-3 ± 6.5 spikes/s
5,Canton-S (D. melanogaster) ab9b,2.33 ± 17 spikes/s
6,Canton-S (D. melanogaster) ai3c,6 ± 13 spikes/s
7,Canton-S (D. melanogaster) ab8a,31.1 ± 18 spikes/s
8,w1118 (D. melanogaster) pb1a,91.3 ± 46 spikes/s
9,Canton-S (D. melanogaster) ai3a,0.667 ± 6 spikes/s
10,Canton-S (D. melanogaster) ai2b,-1.14 ± 4.3 spikes/s
11,Canton-S (D. melanogaster) ab10b,0.4 ± 5.7 spikes/s
12,Canton-S (D. melanogaster) ai3b,3.67 ± 7.3 spikes/s
13,Canton-S (D. melanogaster) ab1c,-3.33 ± 11 spikes/s
14,Canton-S (D. melanogaster) ab6b,-5.33 ± 19 spikes/s
15,Canton-S (D. melanogaster) ab1b,15.3 ± 20 spikes/s
16,Canton-S (D. melanogaster) ab4b,-2.57 ± 3.2 spikes/s
17,Canton-S (D. melanogaster) at4c,1.33 ± 4.7 spikes/s
